# Source: publication PMC7819943, “Rice protein-binding microarrays: a tool to detect cis-acting elements near promoter regions in rice”
# Whole data set: some 39,000 sequences, median “fluorescence intensity (a.u.)” near 4,300, cut for the highest 2% near 39,000. Only a selection was taken, and the highest values are over-represented in it overall.
# Biological target: T1, OsSMF1 (Oryza sativa, UniProt Q6ZLB0 1-436)
# T1 sequence: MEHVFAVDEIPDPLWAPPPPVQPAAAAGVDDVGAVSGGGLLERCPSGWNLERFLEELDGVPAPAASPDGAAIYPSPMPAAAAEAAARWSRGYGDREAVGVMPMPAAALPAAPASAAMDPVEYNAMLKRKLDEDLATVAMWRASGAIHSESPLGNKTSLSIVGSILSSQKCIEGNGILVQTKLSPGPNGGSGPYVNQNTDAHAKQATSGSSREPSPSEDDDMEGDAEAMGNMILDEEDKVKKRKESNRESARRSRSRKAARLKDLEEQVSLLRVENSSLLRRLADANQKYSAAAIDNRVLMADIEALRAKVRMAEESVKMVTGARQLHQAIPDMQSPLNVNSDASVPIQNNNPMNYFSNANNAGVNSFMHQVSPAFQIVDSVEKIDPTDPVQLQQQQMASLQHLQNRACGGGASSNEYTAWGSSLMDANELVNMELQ
# Test: protein-binding microarray (RPBM); PBS, 2% BSA, 51.3 ng/ul salmon testes DNA, 50 uM zinc acetate, 200 nM TF, 25 C, 1 h; high values mean tight binding
# Conditions: protein: recombinant; tags: N-terminal polyhistidine and DsRed monomer fusion (pET32a); chain copies: 2; label: CyDye5-dUTP incorporated in the synthesized complementary strand; 3' TTTTT single-stranded linker to array surface; dsDNA, one strand shown
# In short: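 The binding signal is fluorescence intensity per array feature (arbitrary units). Readings came from an Axon 4000B scanner after a washed, 2% BSA-blocked, double-stranded custom Agilent array had been incubated for 1 h at 25 °C with 200 nM protein and 50 µM zinc acetate. The protein was a Ni–NTA-purified transcription factor fused N-terminally to polyhistidine and DsRed, expressed in E. coli BL21-CodonPlus.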
row,Sequence,binding signal
1,GCCAAGCCAAACCAATCCAAGCCAAGCCAAATGAATGATTCGGAGTCACCTAGTGCAG,3150 fluorescence intensity (a.u.)
2,CACTCCAGAACCAAACGTTTGATGACTCTCTGCTTTTGCGCGGAGTCACCTAGTGCAG,4570 fluorescence intensity (a.u.)
3,TGGCCGGAATCACACGCACAAGGTGCTGCGTCACCTATAACGGAGTCACCTAGTGCAG,9040 fluorescence intensity (a.u.)
4,CATATTCTGATATTCCCATCCACGTCAGCATTTCCCCACCCGGAGTCACCTAGTGCAG,41000 fluorescence intensity (a.u.)
5,AACTCCGAGCGTTGCTATGGGAGTTCCGTAAAATAGTAATCGGAGTCACCTAGTGCAG,39300 fluorescence intensity (a.u.)
6,AATAATTTTCTCATTTTCTTTAACAGAAGATGACAATGCACGGAGTCACCTAGTGCAG,34800 fluorescence intensity (a.u.)
7,CGGTGATCCCATACTTGGCACGTACACGTGCCCTCTTGATCGGAGTCACCTAGTGCAG,6030 fluorescence intensity (a.u.)
8,GGACGGTTTCGCTGATGTGGCGCCTACGTGGCATCCTAATCGGAGTCACCTAGTGCAG,20300 fluorescence intensity (a.u.)
9,TCCCTGCGAAATTGTACACATCAACACAACATAAGGTCGACGGAGTCACCTAGTGCAG,3700 fluorescence intensity (a.u.)
10,ATTAGTATTCCCTCCCATCATTAATATATGACGTTAGTGTCGGAGTCACCTAGTGCAG,4550 fluorescence intensity (a.u.)
11,AAACATCAATTGTATTATCCTTGAAAAGAAGGCACATCACCGGAGTCACCTAGTGCAG,44800 fluorescence intensity (a.u.)
12,CGGCACCACCAGTTGTCCGGCATGCGATGTGGTACCGAGACGGAGTCACCTAGTGCAG,49300 fluorescence intensity (a.u.)
13,AATTAATCCATTATTAACAAATGTTTACTGTAGCATCACACGGAGTCACCTAGTGCAG,51600 fluorescence intensity (a.u.)
14,TAATTGGGGTGATGTGGCTAATTCTCAAAGCAGTTTTATACGGAGTCACCTAGTGCAG,5820 fluorescence intensity (a.u.)
15,ACCAGTACGCATAGCATCATGTTGTTCCTGTGAAAGCATCCGGAGTCACCTAGTGCAG,3460 fluorescence intensity (a.u.)
16,CAGCTACAGGACGGCAGTACCCAGTACACGCACGCGTACCCGGAGTCACCTAGTGCAG,3640 fluorescence intensity (a.u.)
17,GATCAACCTTATTTCTGCAAGCAAATCAAAGAAACAAGCACGGAGTCACCTAGTGCAG,41700 fluorescence intensity (a.u.)
18,GATATATCCACATCAGCGTGCATACAAGTGTGTCAAAGCTCGGAGTCACCTAGTGCAG,8160 fluorescence intensity (a.u.)
19,CATCGGTCATGGTGGCGTTGGTCATGTTGGCATGGCCGTCCGGAGTCACCTAGTGCAG,44000 fluorescence intensity (a.u.)
20,TCTTACAGCGCGCGTGTTCGTTCGAACGATTCTCTTCTTCCGGAGTCACCTAGTGCAG,51900 fluorescence intensity (a.u.)
21,TGATTTAAACATGTTATGTAAGGAGAGTTGGAGACAGATACGGAGTCACCTAGTGCAG,22000 fluorescence intensity (a.u.)
22,GCGCCGCTCCGTGTCCCTCCCAATCCGAACCGTTTCGCGCCGGAGTCACCTAGTGCAG,3500 fluorescence intensity (a.u.)
23,TTCTCTACCAGCGGCAGCGGCGGCTGGTAGGGAGGAGGAGCGGAGTCACCTAGTGCAG,4860 fluorescence intensity (a.u.)
24,GACTTGATTACCACGCGTATACTATATAGGACAAAATTGCCGGAGTCACCTAGTGCAG,3190 fluorescence intensity (a.u.)
25,CTTCTCTTATTGTTTGTGTCATTTTCATTTATGTCCTTGTCGGAGTCACCTAGTGCAG,3940 fluorescence intensity (a.u.)
26,CCAATTTCCGACTTCATGAGATTTATGTCTTTGTGGTCAGCGGAGTCACCTAGTGCAG,3210 fluorescence intensity (a.u.)
27,ACCTGTGAATGTCTCTAGTGTGACGACTCTACTTCAGTTTCGGAGTCACCTAGTGCAG,4050 fluorescence intensity (a.u.)
28,CCATGGCGGGGTGTATTGTTGTTGTATTTGGGGTTCTGGTCGGAGTCACCTAGTGCAG,3630 fluorescence intensity (a.u.)

row,Sequence,binding signal
1,CCATGTAAGTGTCACGTCAATGCCACGTGAGACGAAGACCCGGAGTCACCTAGTGCAG,12500 fluorescence intensity (a.u.)
2,CTCCTTGACAACCAGCACCGATCCCTGAGTCACCCAACGACGGAGTCACCTAGTGCAG,6120 fluorescence intensity (a.u.)
3,CGGTGGCGGGAACATGTGGGCGGTGGCAGGAGTGCAGGTGCGGAGTCACCTAGTGCAG,3810 fluorescence intensity (a.u.)
4,CAAATCAAATTACCACATAAGCACCACGTCAATGCCACGTCGGAGTCACCTAGTGCAG,22200 fluorescence intensity (a.u.)
5,GGCCTGTCGTACAAGCCGCTTTGCTTGGGCATACAAGCAACGGAGTCACCTAGTGCAG,65100 fluorescence intensity (a.u.)
6,TCCGCGGCTCCGCGCTCTCCCCTCGCCGGTGTCACCGCTCCGGAGTCACCTAGTGCAG,3390 fluorescence intensity (a.u.)
7,CCTCAGGCCGCCTCTCGTGCTGTACACGTAGGATAGCTACCGGAGTCACCTAGTGCAG,46200 fluorescence intensity (a.u.)
8,ATGCTAACCAACTAAAATACTTTTCCATGTACCTTACAAGCGGAGTCACCTAGTGCAG,60000 fluorescence intensity (a.u.)
9,AGGGAAAGATTCTAACAAATAAAGAAAAGAACAATGCAGCCGGAGTCACCTAGTGCAG,3260 fluorescence intensity (a.u.)
10,GAGACCGTTCTGAATTTCTGAGACTGATACATATTTGATGCGGAGTCACCTAGTGCAG,40300 fluorescence intensity (a.u.)
11,GTCCAATTTAATGCTGACGTTGCTGATGGAATGCCGTGGACGGAGTCACCTAGTGCAG,10500 fluorescence intensity (a.u.)
12,TGGAGCTAGTCAAGTAGACAGATCATACTATTCCCCAATTCGGAGTCACCTAGTGCAG,4150 fluorescence intensity (a.u.)
13,ACGTACGTGTGCGTATCCGACAAGTCCCACGACGTGGCAACGGAGTCACCTAGTGCAG,4960 fluorescence intensity (a.u.)
14,CTAATGGGACTGCTGCTACCCTATCTTTAGTCCGGGACTACGGAGTCACCTAGTGCAG,3270 fluorescence intensity (a.u.)
15,ACGGTCACGGTCCGGCCGCTCTACACGTACGTAGTACGTGCGGAGTCACCTAGTGCAG,25100 fluorescence intensity (a.u.)
16,CAGTTACGCGCCGTGCCTACCCGTGTATCACCGCGATGAGCGGAGTCACCTAGTGCAG,3270 fluorescence intensity (a.u.)
17,AATACTGAATACTAGTGCAACGTCATTGAAAATTTTATCCCGGAGTCACCTAGTGCAG,5090 fluorescence intensity (a.u.)
18,AGTCTCTAACTAAACACCATATATCTCTATTAATTACTACCGGAGTCACCTAGTGCAG,16000 fluorescence intensity (a.u.)
19,AACCACGTATGCGCCACGTCATCCAAAACCGCCTTCAAAACGGAGTCACCTAGTGCAG,14400 fluorescence intensity (a.u.)
20,TTCATAGAGAGGGCCGGCAACGGCCTAGGCACGCTGGTGTCGGAGTCACCTAGTGCAG,34700 fluorescence intensity (a.u.)
21,AAACAAAATAGCATAATCACTCACCGCGTCACACAGCGGGCGGAGTCACCTAGTGCAG,3720 fluorescence intensity (a.u.)
22,CCAACCCATCTCCACCGTCCATCTCCATCCGACGCCTCCCCGGAGTCACCTAGTGCAG,24300 fluorescence intensity (a.u.)
23,TAAGATCACCTATAGATATATCATTCCAAGTCATAGATTGCGGAGTCACCTAGTGCAG,6060 fluorescence intensity (a.u.)
24,GGCGGCGGCGGAGAAGGAGAGGCCGCCCGCCGCGTGGCGCCGGAGTCACCTAGTGCAG,6420 fluorescence intensity (a.u.)
25,GGCCCCGTCGACGCTGTGCACCAAACACAATAAAGACATGCGGAGTCACCTAGTGCAG,3430 fluorescence intensity (a.u.)
26,GTGCCTGCTCGATCGAGTCGTGGCGGCGGCGGAGTCAACTCGGAGTCACCTAGTGCAG,3370 fluorescence intensity (a.u.)
27,AGTCGCACGCCAAGTGTTTGTTGTTTTGCCAAGCAAGATGCGGAGTCACCTAGTGCAG,3520 fluorescence intensity (a.u.)
